Test results taken from PMC11024108.

Experiments:
[1] = biological target: T-complex protein 1 subunit delta (UniProt P80315); assay: cross-link between two proteins; cross-linking mass spectrometry
[2] = biological target: T-complex protein 1 subunit epsilon (UniProt P80316); assay: as above
[3] = biological target: T-complex protein 1 subunit gamma (UniProt P80318); assay: as above
[4] = biological target: T-complex protein 1 subunit zeta (UniProt P80317); assay: as above
Talin-2 = Talin-2 (UniProt Q71LX4); assay: as above
Sequence of Talin-2 (Q71LX4 whole entry, the tested form may be a part): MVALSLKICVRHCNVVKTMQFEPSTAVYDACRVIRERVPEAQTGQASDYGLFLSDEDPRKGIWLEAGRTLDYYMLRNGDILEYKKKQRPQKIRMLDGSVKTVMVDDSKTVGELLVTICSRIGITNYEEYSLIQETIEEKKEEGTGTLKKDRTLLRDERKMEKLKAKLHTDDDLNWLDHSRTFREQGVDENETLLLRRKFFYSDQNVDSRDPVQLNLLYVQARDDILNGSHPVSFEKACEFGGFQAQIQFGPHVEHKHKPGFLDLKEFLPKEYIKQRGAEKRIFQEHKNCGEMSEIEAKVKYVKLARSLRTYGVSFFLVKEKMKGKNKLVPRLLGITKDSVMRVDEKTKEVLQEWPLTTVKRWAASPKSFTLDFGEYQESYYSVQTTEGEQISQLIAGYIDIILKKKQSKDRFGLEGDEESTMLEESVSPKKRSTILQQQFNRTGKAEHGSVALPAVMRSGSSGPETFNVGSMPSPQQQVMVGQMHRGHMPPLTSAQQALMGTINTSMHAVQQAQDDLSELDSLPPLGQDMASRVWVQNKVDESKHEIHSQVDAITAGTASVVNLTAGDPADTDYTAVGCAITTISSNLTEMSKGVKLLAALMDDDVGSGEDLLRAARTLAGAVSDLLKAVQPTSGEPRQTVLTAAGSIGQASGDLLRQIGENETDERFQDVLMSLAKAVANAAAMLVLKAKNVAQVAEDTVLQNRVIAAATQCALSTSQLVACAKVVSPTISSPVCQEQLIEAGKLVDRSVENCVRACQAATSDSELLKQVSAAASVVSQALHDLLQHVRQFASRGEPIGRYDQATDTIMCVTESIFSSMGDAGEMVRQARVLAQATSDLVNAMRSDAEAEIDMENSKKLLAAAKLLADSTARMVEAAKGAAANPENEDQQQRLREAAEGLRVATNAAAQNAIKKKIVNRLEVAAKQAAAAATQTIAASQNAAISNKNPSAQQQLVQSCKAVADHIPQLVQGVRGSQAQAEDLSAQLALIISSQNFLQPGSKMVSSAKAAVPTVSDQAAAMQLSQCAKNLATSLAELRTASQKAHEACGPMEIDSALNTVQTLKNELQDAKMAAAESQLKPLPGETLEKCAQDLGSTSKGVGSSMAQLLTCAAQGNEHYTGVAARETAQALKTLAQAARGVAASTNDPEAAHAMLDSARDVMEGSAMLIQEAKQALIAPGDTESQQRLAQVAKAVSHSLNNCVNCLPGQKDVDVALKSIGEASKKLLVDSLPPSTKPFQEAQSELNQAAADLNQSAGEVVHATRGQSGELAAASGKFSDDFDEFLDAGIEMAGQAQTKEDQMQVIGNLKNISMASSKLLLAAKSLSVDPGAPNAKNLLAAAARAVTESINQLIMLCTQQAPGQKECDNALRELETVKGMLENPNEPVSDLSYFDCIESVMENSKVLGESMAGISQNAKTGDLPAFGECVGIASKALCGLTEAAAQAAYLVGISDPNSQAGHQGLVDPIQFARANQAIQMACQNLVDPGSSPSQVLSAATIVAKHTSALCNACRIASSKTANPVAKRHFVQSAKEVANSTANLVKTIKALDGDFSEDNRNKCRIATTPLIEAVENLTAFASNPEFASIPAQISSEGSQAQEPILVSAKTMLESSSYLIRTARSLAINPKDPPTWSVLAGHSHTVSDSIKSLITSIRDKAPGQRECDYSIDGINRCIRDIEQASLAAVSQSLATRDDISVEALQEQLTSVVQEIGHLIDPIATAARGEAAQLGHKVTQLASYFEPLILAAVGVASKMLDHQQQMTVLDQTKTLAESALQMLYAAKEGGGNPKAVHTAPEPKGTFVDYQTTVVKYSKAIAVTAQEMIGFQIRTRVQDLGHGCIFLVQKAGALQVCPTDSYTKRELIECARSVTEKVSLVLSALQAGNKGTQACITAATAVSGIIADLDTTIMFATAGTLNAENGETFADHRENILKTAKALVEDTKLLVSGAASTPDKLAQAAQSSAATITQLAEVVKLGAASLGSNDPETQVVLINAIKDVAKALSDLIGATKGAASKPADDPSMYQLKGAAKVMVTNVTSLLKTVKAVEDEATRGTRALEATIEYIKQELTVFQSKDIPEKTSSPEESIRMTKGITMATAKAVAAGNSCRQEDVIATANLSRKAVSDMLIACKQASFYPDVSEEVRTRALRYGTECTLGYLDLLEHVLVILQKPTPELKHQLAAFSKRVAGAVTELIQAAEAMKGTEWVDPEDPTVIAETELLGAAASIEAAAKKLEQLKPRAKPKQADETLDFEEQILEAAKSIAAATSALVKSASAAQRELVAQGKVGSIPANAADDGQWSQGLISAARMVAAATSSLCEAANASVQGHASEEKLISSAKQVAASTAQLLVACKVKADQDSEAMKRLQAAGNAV

[5] = biological target: Thioredoxin domain-containing protein 5 (UniProt Q8NBS9); assay: as above
[6] = biological target: Transcriptional activator protein Pur-alpha (UniProt P42669); assay: as above
[7] = biological target: Translation machinery-associated protein 7 (UniProt Q9Y2S6); assay: as above
Sequence of Translation machinery-associated protein 7 (Q9Y2S6 whole entry, the tested form may be a part): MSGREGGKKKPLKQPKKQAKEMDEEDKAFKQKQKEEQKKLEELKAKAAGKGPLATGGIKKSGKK

[8] = biological target: Transmembrane emp24 domain-containing protein 5 (UniProt Q9Y3A6); assay: as above
[9] = biological target: Trifunctional enzyme subunit alpha, mitochondrial (UniProt P40939); assay: as above
Tubulin alpha-1A chain = Tubulin alpha-1A chain (UniProt P68369); assay: as above
Sequence of Tubulin alpha-1A chain (P68369 whole entry): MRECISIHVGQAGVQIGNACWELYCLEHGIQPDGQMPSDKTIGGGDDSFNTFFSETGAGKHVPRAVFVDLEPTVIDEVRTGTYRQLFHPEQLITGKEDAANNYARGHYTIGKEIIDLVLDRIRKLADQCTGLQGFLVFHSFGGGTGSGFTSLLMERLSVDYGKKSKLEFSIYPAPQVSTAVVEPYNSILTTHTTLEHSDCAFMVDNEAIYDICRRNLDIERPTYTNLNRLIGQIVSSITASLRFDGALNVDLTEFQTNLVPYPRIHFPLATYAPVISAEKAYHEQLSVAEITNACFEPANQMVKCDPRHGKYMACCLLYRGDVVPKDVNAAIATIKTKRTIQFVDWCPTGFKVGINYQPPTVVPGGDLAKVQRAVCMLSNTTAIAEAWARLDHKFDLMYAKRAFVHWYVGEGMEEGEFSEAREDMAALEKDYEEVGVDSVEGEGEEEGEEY

[10] = biological target: UDP-glucose:glycoprotein glucosyltransferase 1 (UniProt Q9NYU2); assay: as above
[11] = biological target: Ubiquitin-like protein NEDD8 (UniProt Q15843); assay: as above
[12] = biological target: V-type proton ATPase subunit C 1 (UniProt Q9Z1G3); assay: as above
Sequence of V-type proton ATPase subunit C 1 (Q9Z1G3 whole entry): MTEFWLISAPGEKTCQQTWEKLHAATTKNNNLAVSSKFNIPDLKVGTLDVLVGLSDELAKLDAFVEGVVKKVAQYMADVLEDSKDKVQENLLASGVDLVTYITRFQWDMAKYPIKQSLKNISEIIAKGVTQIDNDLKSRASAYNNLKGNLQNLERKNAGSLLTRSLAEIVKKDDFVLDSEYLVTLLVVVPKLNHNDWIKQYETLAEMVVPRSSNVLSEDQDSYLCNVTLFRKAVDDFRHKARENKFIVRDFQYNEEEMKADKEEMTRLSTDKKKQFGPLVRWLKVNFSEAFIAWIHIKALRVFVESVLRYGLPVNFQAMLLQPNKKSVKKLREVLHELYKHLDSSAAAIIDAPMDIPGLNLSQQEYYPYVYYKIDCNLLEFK

[13] = biological target: V-type proton ATPase subunit F (UniProt Q9D1K2); assay: as above
Sequence of V-type proton ATPase subunit F (Q9D1K2 whole entry): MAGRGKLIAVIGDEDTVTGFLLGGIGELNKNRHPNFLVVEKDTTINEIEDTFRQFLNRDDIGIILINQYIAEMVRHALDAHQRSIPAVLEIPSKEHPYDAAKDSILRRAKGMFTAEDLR

[14] = biological target: V-type proton ATPase subunit D (UniProt P57746); assay: as above
[15] = biological target: V-type proton ATPase subunit E 1 (UniProt P50518); assay: as above
[16] = biological target: V-type proton ATPase subunit G 1 (UniProt Q9CR51); assay: as above
Sequence of V-type proton ATPase subunit G 1 (Q9CR51 whole entry): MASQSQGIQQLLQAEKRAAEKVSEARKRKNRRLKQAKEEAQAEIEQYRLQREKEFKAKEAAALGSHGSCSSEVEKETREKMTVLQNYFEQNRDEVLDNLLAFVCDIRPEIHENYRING

[17] = biological target: V-type proton ATPase subunit G 2 (UniProt Q9WTT4); assay: as above
Sequence of V-type proton ATPase subunit G 2 (Q9WTT4 whole entry): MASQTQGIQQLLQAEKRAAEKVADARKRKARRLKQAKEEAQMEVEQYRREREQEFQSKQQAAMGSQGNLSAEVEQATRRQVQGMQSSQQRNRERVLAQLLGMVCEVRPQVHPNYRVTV

[18] = biological target: V-type proton ATPase subunit H (UniProt Q8BVE3); assay: as above
[19] = biological target: Vesicle transport through interaction with t-SNAREs homolog 1B (UniProt Q9UEU0); assay: as above
[20] = biological target: Vesicle-associated membrane protein-associated protein A (UniProt Q9WV55); assay: as above
Vimentin = Vimentin (UniProt P08670); assay: as above
[21] = biological target: tRNA-splicing ligase complex subunit RTRAF (UniProt Q9CQE8); assay: as above
[22] = biological target: Cytochrome c oxidase assembly factor 7 (UniProt Q96BR5); assay: mass-spectrometry hit list; affinity purification or IP with mass spectrometry; cross-linking mass spectrometry

Sequence of T-complex protein 1 subunit epsilon (P80316 whole entry, one chain of several): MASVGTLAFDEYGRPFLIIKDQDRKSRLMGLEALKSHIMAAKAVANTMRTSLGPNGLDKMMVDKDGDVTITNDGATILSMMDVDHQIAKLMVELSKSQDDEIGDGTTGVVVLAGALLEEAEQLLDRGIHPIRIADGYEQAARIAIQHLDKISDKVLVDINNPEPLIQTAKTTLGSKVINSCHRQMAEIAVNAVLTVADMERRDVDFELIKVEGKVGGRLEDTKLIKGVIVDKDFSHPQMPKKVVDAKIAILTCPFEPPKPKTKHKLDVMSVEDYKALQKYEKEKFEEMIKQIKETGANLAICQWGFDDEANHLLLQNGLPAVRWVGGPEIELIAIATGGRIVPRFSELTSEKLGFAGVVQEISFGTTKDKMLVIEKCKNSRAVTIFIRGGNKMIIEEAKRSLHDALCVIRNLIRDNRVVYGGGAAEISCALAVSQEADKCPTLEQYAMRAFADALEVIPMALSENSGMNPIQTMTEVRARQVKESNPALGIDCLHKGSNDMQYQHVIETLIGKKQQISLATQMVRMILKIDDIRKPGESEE
Sequence of V-type proton ATPase subunit D, P57746 (P57746 whole entry): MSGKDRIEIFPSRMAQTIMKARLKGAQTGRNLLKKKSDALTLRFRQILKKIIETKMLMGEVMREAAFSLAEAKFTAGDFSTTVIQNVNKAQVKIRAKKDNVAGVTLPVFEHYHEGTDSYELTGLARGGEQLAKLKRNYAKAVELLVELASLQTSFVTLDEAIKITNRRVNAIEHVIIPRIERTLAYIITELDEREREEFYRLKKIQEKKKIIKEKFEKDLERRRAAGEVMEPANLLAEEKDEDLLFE
Sequence of T-complex protein 1 subunit delta (P80315 whole entry, stated change not applied, one chain of several): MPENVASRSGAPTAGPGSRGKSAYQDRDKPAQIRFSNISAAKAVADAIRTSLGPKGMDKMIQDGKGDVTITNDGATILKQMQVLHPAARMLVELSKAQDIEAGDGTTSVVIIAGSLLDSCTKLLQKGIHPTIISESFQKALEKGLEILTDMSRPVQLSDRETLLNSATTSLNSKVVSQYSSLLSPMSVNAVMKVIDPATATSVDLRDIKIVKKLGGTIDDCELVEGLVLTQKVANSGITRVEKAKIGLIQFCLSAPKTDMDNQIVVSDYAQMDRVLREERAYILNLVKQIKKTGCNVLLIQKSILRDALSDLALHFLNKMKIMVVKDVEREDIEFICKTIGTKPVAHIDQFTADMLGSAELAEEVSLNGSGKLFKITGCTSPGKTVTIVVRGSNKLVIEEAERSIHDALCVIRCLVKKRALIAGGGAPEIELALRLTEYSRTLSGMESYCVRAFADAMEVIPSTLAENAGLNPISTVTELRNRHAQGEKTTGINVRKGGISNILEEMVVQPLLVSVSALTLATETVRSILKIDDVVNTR

**Q.** For “T-complex protein 1 subunit beta, P80314”, which “listed as a hit” value [1] is on record?
**A.** yes

**Q.** And the “listed as a hit” value [2]?
**A.** yes

**Q.** How did the “listed as a hit” value [2] turn out when “T-complex protein 1 subunit delta, P80315” was run?
**A.** yes

**Q.** “T-complex protein 1 subunit zeta, P80317” was tested. Which “listed as a hit” value [3] did it give?
**A.** yes

**Q.** Which “listed as a hit” value [4] does the source give for “T-complex protein 1 subunit theta, P42932” here?
**A.** yes

**Q.** For Talin-1, P26039, which “listed as a hit” value (Talin-2) is on record?
**A.** yes

**Q.** For Peroxiredoxin-4, Q13162, which “listed as a hit” value [5] is on record?
**A.** yes

**Q.** With “Transcriptional regulator protein Pur-beta, O35295” as the substance, how does the “listed as a hit” value [6] read?
**A.** yes

**Q.** With Nuclease EXOG, mitochondrial, Q9Y2C4 as the substance, how does the “listed as a hit” value [7] read?
**A.** yes

**Q.** “Transmembrane emp24 domain-containing protein 9, Q9BVK6” was tested. Which “listed as a hit” value [8] did it give?
**A.** yes

**Q.** ADP/ATP translocase 3, P12236 was tested. Which “listed as a hit” value [9] did it give?
**A.** yes

**Q.** Which “listed as a hit” value (Tubulin alpha-1A chain) does the source give for Tubulin alpha-4A chain, P68368 here?
**A.** yes

**Q.** Selenoprotein F, O60613 was tested. Which “listed as a hit” value [10] did it give?
**A.** yes

**Q.** Which “listed as a hit” value [11] does the source give for Cullin-2, Q13617 here?
**A.** yes

**Q.** Which results are given for V-type proton ATPase subunit D, P57746?
**A.** listed as a hit [12]: yes; listed as a hit [13]: yes

**Q.** Which “listed as a hit” value [14] does the source give for “V-type proton ATPase catalytic subunit A, P50516” here?
**A.** yes

**Q.** And the “listed as a hit” value [15]?
**A.** yes

**Q.** For “V-type proton ATPase subunit E 1, P50518”, which “listed as a hit” value [16] is on record?
**A.** yes

**Q.** And the “listed as a hit” value [17]?
**A.** yes

**Q.** Which “listed as a hit” value [18] does the source give for “V-type proton ATPase subunit B, brain isoform, P62814” here?
**A.** yes

**Q.** For “Vesicle-associated membrane protein 7, P51809”, which “listed as a hit” value [19] is on record?
**A.** yes

**Q.** “Vesicle-associated membrane protein-associated protein B, Q9QY76” was tested. Which “listed as a hit” value [20] did it give?
**A.** yes

**Q.** For “Neurofilament medium polypeptide, P07197”, which “listed as a hit” value (Vimentin) is on record?
**A.** yes

**Q.** Which “listed as a hit” value [21] does the source give for RNA-splicing ligase RTCB, Q99LF4 here?
**A.** yes

**Q.** MICOS complex subunit MIC60, Q16891 was tested. Which “listed as a hit” value [22] did it give?
**A.** yes
